This is an account of results in PubChem BioAssay (NCATS).

SMILES strings stand for the structures. Records with an inconclusive call do not appear. Activity calls are given as the source filed them. Calls come from the whole dose curve; as a rule, active = well fitted curve in either direction with a large enough effect (not every such curve was filed as active); inconclusive = small, poorly fitted or top-dose-only effect, or another doubt; inactive = flat fitted curve, though single readings scatter.
% is set by controls: 0 for no effect and ±100 for the full control effect.

The nature of the test: AP1 Signaling Pathway (AID 357).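 Note: ME-180 reporter cells stimulated with EGF at its EC50 level.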 The following applies: ME-180 (cervical carcinoma) AP-1-bla reporter, EGF-induced, beta-lactamase ratio, 5 h; at 17.2 µM (top of the series) unless noted. The essentials:
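First, ME-180 AP-1-bla cells were cultured overnight at 37 °C in low-serum Opti-MEM. Next, titrated compounds with EC50 EGF were incubated 5 hours. Finally, CCF4 was added for 2.5 hours and the 460/530 nm ratio recorded.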
Take `COc1ccc(C2CC(c3ccccc3)Nc3nc(N)nn32)cc1` (stereo unspecified): the activity change, negative = inhibition is 9.32% (inactive).

Take `CC1(C)Cc2c(c(-c3ccccc3)[nH]c(=O)c2C#N)CS1`: the activity change, negative = inhibition was -0.182% (inactive).

Consider `O=C(NCCCn1ccnc1)c1cccnc1`, for which the activity change, negative = inhibition is 14.4% (inactive).

For `COc1cc([C@@H]2[C@H]3CN(C)CC=C3C(C#N)=C(N)C2(C#N)C#N)cc2c1OCO2`, the activity change, negative = inhibition was -11% (inactive).

Regarding `CNC(=O)c1cc2ccccc2o1`, the activity change, negative = inhibition was 8.83% (inactive).

Consider `CCOC(=O)c1[nH]c2ccccc2c1NC(=O)CCN1CCN(C(=O)OCC)CC1`, for which the activity change, negative = inhibition is -2.19% (inactive).

As for `CC(=O)N1CCN(C2c3cccc4cccc(c34)C2NS(=O)(=O)c2ccccc2)CC1` (stereo unspecified), the activity change, negative = inhibition is -3.48% (inactive).

In the case of `Cc1c(NC(=O)c2ccc(=O)oc2)c(=O)n(-c2ccccc2)n1C`, the activity change, negative = inhibition was 10.3% (inactive).

In the case of `CCOc1ccc(C2C(C(=O)c3ccc(C)o3)=C(O)C(=O)N2CCCN(CC)CC)cc1` (stereo unspecified), the activity change, negative = inhibition was -5.84% (inactive).

Take `COc1ccc(-c2c3c([nH]c(=S)c2C#N)CCC3)cc1`: the activity change, negative = inhibition is 22.9% (inactive).

On to `COc1ccc(OCC(=O)N2CCN(C(=O)c3cccc4ccccc34)CC2)cc1`, for which the activity change, negative = inhibition was -4.98% (inactive).

On to `Cc1[nH]nc2cn[nH]c12`, for which the activity change, negative = inhibition was -10.4% (inactive).

For `S=c1[nH]nc(-c2ccccc2)n1Cc1ccccc1`, the activity change, negative = inhibition is -4.69% (inactive).

As for `COc1cccc(OC)c1-c1nn2c(-c3ccco3)nnc2s1`, the activity change, negative = inhibition is -10.9% (inactive).

With `CC1(C)CN(O)CCN1O`, the activity change, negative = inhibition was 29.1% (inactive).

`Cc1cc(/C(O)=C2\C(=O)C(=O)N(CCN(C)C)C2c2ccncc2)ccc1OCc1ccccc1` (stereo unspecified): the activity change, negative = inhibition is -14.5% (inactive).
